Laboratory results published in PubChem BioAssay (EPA / NIEHS).
Calls of active or inactive are those of the source. The calls were made as follows: active = hit-call score of the fitted dose curve at least 0.9, where 1 is the maximum; inactive = score below 0.9.

The molecules below were run on Human Leukocyte Antigen - DR isotype (HLADR), HLA-DRA (gene 3122) (assay: BSK_3C_HLADR: BioMAP Diversity Plus: 3C Assay for Human Leukocyte Antigen - DR isotype (HLADR) Biomarker Activity (AID 2283019)). Conditions: primary human endothelial cells (HUVEC); actives raise or lower the signal.
Summary of the method: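 HUVEC monoculture, HLA-DR measured by ELISA 24 h after chemical dosing. Fitted bidirectionally against DMSO baseline; parallel SRB staining assessed cytotoxicity, with 3C proliferation read by SRB at 48 h.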

Row | SMILES | outcome | AC50
1 | Cc1cccc(C)c1O | inactive | –
2 | CCCCCCOCCO | inactive | –
3 | O=[N+]([O-])C(CO)(CO)CO | inactive | –
4 | C1CCC(SSC2CCCCC2)CC1 | – | 20 µM (active)
5 | CNC(=O)[C@H]1O[C@@H](n2cnc3c(NCc4cc(Cl)ccc4OCc4cc(C)no4)ncnc32)[C@H](O)[C@@H]1N | inactive | –
6 | Cc1cccc([N+](=O)[O-])c1C | inactive | –
7 | CCCCCCCC=O | inactive | –
8 | CNCc1cc(F)ccc1Oc1ccc(Cl)c(Cl)c1 | – | 32.4 µM (active)
9 | COCCOCCOC | inactive | –
10 | Nc1ccc(S(=O)(=O)c2ccc(N)cc2)cc1 | inactive | –
11 | C[C@]12C=CC(=O)C=C1CC[C@@H]1[C@@H]2C(=O)C[C@@]2(C)[C@H]1CC[C@]2(O)C(=O)CO | inactive | –
12 | Cc1ccc(C(C)C)c(O)c1 | inactive | –
13 | O=C(O)Cc1ccccc1Nc1c(Cl)cccc1Cl | inactive | –
14 | Cc1oc(-c2ccccc2)nc1CCOc1cccc2c1ccn2CCC(=O)O | inactive | –
15 | CC=Cc1ccc(O)c(OC)c1 | inactive | –
16 | CCOC(=O)C(C)(C)Oc1ccc(Cl)cc1 | inactive | –
17 | Cc1ccc(N(C)C)cc1 | inactive | –
18 | CC(C)c1ccc(C(=O)N=C(N)N)cc1S(C)(=O)=O | inactive | –
19 | Cc1cc(NC(=O)C(=O)O)cc(C)c1Oc1ccc(O)c2c1CCC2 | inactive | –
20 | Nc1ccc2c(c1)C(=O)c1ccccc1C2=O | inactive | –
21 | Cc1ccc2ncccc2c1 | inactive | –
22 | CCCCCCCCCCCCCCCCCC(=O)O | inactive | –
23 | CCCCN(CCCC)CCCC | inactive | –
24 | CCCCCCCCCCCCCO | – | 35.8 µM (active)
25 | CC1(C)CC(N=C=O)CC(C)(CN=C=O)C1 (stereo not drawn) | inactive | –
26 | NS(=O)(=O)c1cc2c(cc1Cl)NCNS2(=O)=O | inactive | –
27 | COc1ccc(C)cc1N | inactive | –
28 | COc1cc(S(=O)(=O)O)c(C)cc1N=Nc1c(O)ccc2cc(S(=O)(=O)O)ccc12 | inactive | –
